Compounds with a hit are over-represented: about 18% of the library has one in this group of screens.
LDHA block: qHTS assay for inhibitors of human lactate dehydrogenase; purified LDHA, NADH/diaphorase-resazurin fluorescence; hits give low values; activity change, % (values are at about 110 or 230 µM); 480,000 compounds, 0.15% hits; in the data active = activity change below about -30%; inconclusive = mostly about -25% to -30%
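Resorufin fluorescence (ex540/em590), read at 0 and 20 min after diaphorase/resazurin addition, reports the NADH left after a 5 min room-temperature reaction of 2 nM human LDH5 with 0.06 mM NADH and 0.2 mM pyruvate.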
DT40 TDP1 CPT: qHTS for Inhibitors of human tyrosyl-DNA phosphodiesterase 1 (TDP1): qHTS in cells in presence of CPT | chicken DT40 Tdp1-/-;hTDP1 cells + 20 nM CPT, ATP luminescence, 48 h | Potency, µM (titrated, usually from 46.2 µM), actives largely listed as inhibitors | 420,000 compounds, 12% hits; also: nearly all actives have a fitted effect of over 55% in size
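Chicken DT40 Tdp1-/- cells stably complemented with human TDP1 were seeded at 400 cells/well in medium containing 20 nM camptothecin, exposed to pin-transferred compounds, and grown at 37 °C for at least 48 hr. Viability was read as ATP luminescence.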
IL1B secr inh: qHTS for Inhibitors of Inflammasome Signaling: IL-1-beta AlphaLISA Primary Screen; THP-1 LPS/ATP IL-1B secretion, AlphaLISA, 16 h; hits give low values; activity change, % at 57.5 µM; 360,000 compounds, 4.7% hits; AID 743279, 2014; in the data active = activity change below about -50%; inconclusive = mostly about -30% to -49%
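THP-1 cells pretreated 1 hr with compounds (up to 57.5 uM final), then stimulated with LPS (250 ng/mL final) plus ATP (1.25 mM final); secreted IL-1B measured by AlphaLISA after 16 hr, decreased signal indicating inhibition.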
DT40 TDP1 no CPT: qHTS for Inhibitors of human tyrosyl-DNA phosphodiesterase 1 (TDP1): qHTS in cells in absence of CPT | DT40 Tdp1-/- hTDP1 cells, no CPT, ATP luminescence, 48 h | Potency, µM (top dose mostly 46.2 µM), actives largely listed as inhibitors | 420,000 compounds, 15% hits; also: nearly all actives have a fitted effect of over 55% in size
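Growth of hTDP1-complemented DT40 Tdp1-knockout cells is measured by ATP luminescence after at least 48 hr compound exposure at 37 °C, with DMSO substituting for the 20 nM CPT used in the parallel screen.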
RORg inh: qHTS for inhibitors of ROR gamma transcriptional activity | Drosophila S2 Gal4-RORgamma UAS-luciferase reporter, 20 h | Potency, µM (top dose mostly 53.6 µM), actives largely listed as inhibitors | 310,000 compounds, 5.4% hits | AID 2551, 2010; also: nearly all actives have a fitted effect of over 60% in size
Target sequence (P51450 whole entry, looked up, the tested form may be a part): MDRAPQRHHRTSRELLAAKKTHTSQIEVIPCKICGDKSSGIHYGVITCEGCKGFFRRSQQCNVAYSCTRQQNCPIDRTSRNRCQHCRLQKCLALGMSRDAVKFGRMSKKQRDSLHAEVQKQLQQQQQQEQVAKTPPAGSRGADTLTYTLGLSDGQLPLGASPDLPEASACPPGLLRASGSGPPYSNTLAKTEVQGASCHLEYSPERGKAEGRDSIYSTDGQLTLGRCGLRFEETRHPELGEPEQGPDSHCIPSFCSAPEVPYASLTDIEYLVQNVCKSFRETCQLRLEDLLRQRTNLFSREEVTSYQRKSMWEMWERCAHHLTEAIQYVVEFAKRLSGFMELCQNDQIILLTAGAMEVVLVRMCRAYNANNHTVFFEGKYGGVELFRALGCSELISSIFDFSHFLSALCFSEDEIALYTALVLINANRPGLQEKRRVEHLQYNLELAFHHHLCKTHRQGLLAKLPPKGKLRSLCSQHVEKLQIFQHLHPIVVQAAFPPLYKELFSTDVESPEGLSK
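Luminescence from a UAS-regulated Photinus luciferase reporter in stably transfected Drosophila Schneider cells is measured; decreased signal marks ROR gamma inhibition. Fusion expression is induced by 700 uM copper sulfate for 20 hr.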
Gal4-VP16 FLuc: VP16 counterscreen qHTS for inhibitors of ROR gamma transcriptional activity. Drosophila S2 Gal4-VP16 UAS-luciferase, luminescence, 20 h. 310,000 compounds, 3.5% hits. AID 2546, 2010. Potency, µM (series often up to 53.6 µM), hits mostly inhibitors;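 also: Gal4-VP16 expression switched on by copper sulfate through the metallothionein promoter; nearly all actives have a fitted effect of over 50% in size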
Each line names hits and unclear results; the compound was inactive in the other large screens. Unless noted, calls follow the shape of the dose curve; as a rule, active = well fitted curve in the direction sought with a large enough effect; inconclusive = small, poorly fitted or top-dose-only effect, or another doubt; inactive = no such curve, though single readings can be large; an effect the other way counts as inactive or inconclusive.

O=[N+]([O-])c1ccc(-c2c(-c3ccccc3)ncc3cc(F)ccc23)cc1	DT40 TDP1 CPT 15µM, DT40 TDP1 no CPT 18µM (no result: RORg inh, Gal4-VP16 FLuc)
O=C(OCc1cn([C@H]2CN(Cc3cccs3)[C@@H](c3ccccc3)C[C@@H]2O)nn1)c1ccccc1	DT40 TDP1 CPT 18µM, DT40 TDP1 no CPT 21µM (no result: RORg inh, Gal4-VP16 FLuc)
CCO[C@H]1OC(C(=O)NC2CC2)=C[C@@H](C2CCCCC2)[C@@H]1CCCO	DT40 TDP1 CPT 21µM, DT40 TDP1 no CPT 23µM
Cc1cccc(CCN2C(N(C)C)=NC[C@@H]2Cc2ccccc2)c1	DT40 TDP1 CPT inconclusive, IL1B secr inh -59, DT40 TDP1 no CPT inconclusive (no result: RORg inh, Gal4-VP16 FLuc)
O=C(Nc1ccc(C(F)(F)F)cc1)c1cc(S(=O)(=O)NC2CCCCCC2)ccc1F	DT40 TDP1 CPT 20.6µM, DT40 TDP1 no CPT inconclusive (no result: IL1B secr inh, RORg inh, Gal4-VP16 FLuc)
CC(C)[C@H](NC(=O)OC(C)(C)C)c1nnc(S(=O)(=O)Cc2c(F)cccc2Cl)o1	DT40 TDP1 CPT 1.2µM, IL1B secr inh inconclusive, DT40 TDP1 no CPT 1.6µM, RORg inh 4.5µM, Gal4-VP16 FLuc 5µM
Cc1cc(N/N=C/c2ccncc2)nc2ccccc12	DT40 TDP1 no CPT inconclusive, RORg inh inconclusive
CN(Cc1nc2ccccc2c(=O)[nH]1)C(=O)c1cc2c(s1)CCCCC2	DT40 TDP1 CPT 23µM, DT40 TDP1 no CPT 16µM (no result: RORg inh, Gal4-VP16 FLuc)
N#C/C(=C\c1ccc(Sc2ccc(Cl)cc2)o1)c1nc2ccccc2[nH]1	DT40 TDP1 CPT 21µM, DT40 TDP1 no CPT 13µM, RORg inh inconclusive, Gal4-VP16 FLuc inconclusive
C=CCNC(=S)NNC(=O)C(C)C	none (no result: DT40 TDP1 CPT, IL1B secr inh, DT40 TDP1 no CPT, RORg inh, Gal4-VP16 FLuc)
CC(C)Nc1cc(C(F)(F)F)nc(-c2ccccn2)n1	DT40 TDP1 CPT 18.4µM, DT40 TDP1 no CPT 18.4µM, RORg inh 1µM, Gal4-VP16 FLuc 6.31µM
COc1ccc2[nH]c3c(c2c1)CCN1C(=O)N([C@@H](C)C(=O)NCc2ccccc2)C(=O)[C@]31C	DT40 TDP1 CPT inconclusive, DT40 TDP1 no CPT inconclusive
Cc1ccc(C)c(N)c1	none
COc1ccc(C(=O)Nc2cc(OC)cc3cccnc23)cc1	DT40 TDP1 CPT inconclusive, DT40 TDP1 no CPT inconclusive
C=CC[C@@H](CC(=O)N[C@@H](CO)Cc1ccccc1)C(=O)N[C@H](COC(=O)[C@@H](CC=C)CC(=O)OC(C)(C)C)Cc1ccccc1	DT40 TDP1 CPT 13µM, DT40 TDP1 no CPT 20.6µM (no result: RORg inh, Gal4-VP16 FLuc)
Cc1ccc(F)cc1C(=O)N1CCCC(C)(C(=O)NS(=O)(=O)C2CC2)C1 (stereo unspecified)	DT40 TDP1 CPT inconclusive, DT40 TDP1 no CPT 2.6µM (no result: RORg inh, Gal4-VP16 FLuc)
COC(=O)c1cccc(Cn2c(Cl)c(/C=N/NC(=O)c3ccco3)sc2=O)c1	DT40 TDP1 CPT inconclusive, IL1B secr inh inconclusive, DT40 TDP1 no CPT 9.2µM, RORg inh inconclusive
CCc1ccc(NC(=O)C2CCCN(S(C)(=O)=O)C2)cc1 (stereo unspecified)	DT40 TDP1 CPT inconclusive, DT40 TDP1 no CPT inconclusive
Cn1c(=O)[nH]c(=O)c2c1nc(Br)n2C/C=N/NC(N)=S	RORg inh inconclusive (no result: LDHA block, DT40 TDP1 CPT, IL1B secr inh, DT40 TDP1 no CPT)
O=C(/C=C/c1cccs1)c1cc(F)ccc1OC(=O)N1CCOCC1	DT40 TDP1 CPT 23.1µM, IL1B secr inh -54.0, DT40 TDP1 no CPT inconclusive (no result: RORg inh, Gal4-VP16 FLuc)
COC(=O)c1ccc(NC(=O)CSc2nnc(C)n2-c2ccccc2)cc1	none
O=C(CSCc1nc2ccccc2[nH]1)Nc1ccc2ccccc2c1	none
